This is a sample that favours compounds with a hit; in the whole collection about 17% have one here.
TGFb SMAD3 inh: inhibitors of TGF-b signaling. HepG2 CAGA-GFP TGF-b/SMAD3 reporter, GFP fluorescence, 18 h; TGF-beta stimulated, 500 pg/mL final. Potency, µM (doses to about 46.1 µM), inactives show top-dose activity, negative = inhibition, usual class: inhibitors. 410,000 compounds, 1.2% hits; note: % is set by controls: 0 for no effect and ±100 for the full control effect; nearly all actives have a fitted effect of over 65% in size
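HEPG2 CAGA-GFP, 1000 cells/well; 2 h settle, 37 C; cpd via pin tool; TGF-b 500 pg/mL final; 18 h, 37 C; GFP imaging ex488/em500-530; %Activity normalised to -TGF-b and +DMSO controls; CRC fit, curve class.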
ATXN2 expr inh: reduces ATXN2 reporter expression in HEK-293 cells; 360,000 compounds, 0.72% hits; HEK-293 ATXN2-luciferase reporter, luminescence, 24 h; Potency, µM (doses to about 57 µM), for inactives: top-dose activity change, negative = inhibition, hits mostly inhibitors; note: % is set by controls: 0 for no effect and ±100 for the full control effect; nearly all actives have a fitted effect of over 55% in size
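ATXN2-luciferase reporter cells (luciferase flanked by upstream and downstream ATXN2 gene portions) were treated 24 h at 37 °C with compounds at up to 57 uM. SteadyGlo luminescence gave expression; GF-AFC fluorescence gave viability.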
TDP1 cell noCPT: qHTS for Inhibitors of human tyrosyl-DNA phosphodiesterase 1 (TDP1): qHTS in cells in absence of CPT; DT40 Tdp1-/- hTDP1 cells, no CPT, ATP luminescence, 48 h; Potency, µM (highest dose often 46.2 µM), inactives show at the top dose activity change, negative = growth inhibition, usual class: inhibitors; 420,000 compounds, 15% hits; AID 686978, 2013; note: % is set by controls: 0 for no effect and ±100 for the full control effect; nearly all actives have a fitted effect of over 55% in size
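Growth of hTDP1-complemented DT40 Tdp1-knockout cells is measured by ATP luminescence after at least 48 hr compound exposure at 37 °C, with DMSO substituting for the 20 nM CPT used in the parallel screen.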
TDP1 cell CPT: DT40-hTDP1 cell growth loss with CPT; chicken DT40 Tdp1-/-;hTDP1 cells + 20 nM CPT, ATP luminescence, 48 h; Potency, µM (highest dose often 46.2 µM), for inactives: top-dose activity change, negative = growth inhibition, most hits filed as inhibitors; 420,000 compounds, 12% hits; AID 686979; note: % is set by controls: 0 for no effect and ±100 for the full control effect; nearly all actives have a fitted effect of over 55% in size
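Chicken DT40 Tdp1-/- cells stably complemented with human TDP1 were seeded at 400 cells/well in medium containing 20 nM camptothecin, exposed to pin-transferred compounds, and grown at 37 °C for at least 48 hr. Viability was read as ATP luminescence.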
HepG2 viability: kills HepG2 cells in TGF-b inhibitor counter-screen. HepG2 CAGA-GFP viability, ATP luminescence, 18 h. Potency, µM (top dose mostly 46.1 µM), for the others: top-dose activity change, negative = cytotoxicity, actives largely listed as cytotoxic. 410,000 compounds, 0.76% hits
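CellTiter-Glo luminescence gave cytotoxicity after 18 hours at 37 degrees C. The cells were HepG2 CAGA-GFP in 1% FBS DMEM, stimulated with 500 pg/mL TGF-beta after compound addition. %Activity was normalised to no-cell wells (complete cell-killing) and DMSO (no toxicity), and curves were fitted and classified.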
ATXN viability: reduces viability in counter-screen for ATXN expression inhibitors. S2 cells (HEK-293 line with an ATXN2-luciferase reporter) viability, CellTiter-Fluor protease fluorescence, 24 h. Potency, µM (doses to about 56.7 µM), usual class: cytotoxic. 400,000 compounds, 0.49% hits. AID 651635; note: nearly all actives have a fitted effect of over 40% in size
Active calls of the source: *; i = inactive; ? = inconclusive; nt = not tested or not shown; [ ] = dose if it differs, or a comment. Calls come from the whole dose curve; as a rule, active = well fitted curve in the direction sought with a large enough effect; inconclusive = small, poorly fitted or top-dose-only effect, or another doubt; inactive = no such curve, though single readings can be large; an effect the other way counts as inactive or inconclusive. Potency is the fitted concentration of half-maximal effect.

SMILES	TGFb SMAD3 inh	ATXN2 expr inh	TDP1 cell noCPT	TDP1 cell CPT	HepG2 viability	ATXN viability
Cc1ccc(C(=O)N2[C@@H]3CN(C)C(=O)[C@@]2(Cc2ccccc2)[C@H]2C(=O)N(Cc4ccccc4)C(=O)[C@@H]32)cc1	0%	-8%	?	0.0052µM*	-8%	i
O=C(NCC(c1cccnc1)N1CCc2ccccc2C1)C(=O)Nc1ccc(Cl)cc1 (stereo not drawn)	?	nt	8.2µM*	12µM*	-30%	nt
O=C(NCc1ccccn1)[C@@H]1CCCN1C(=O)[C@@H]1CCCN1C(=O)c1ccc(Cl)cc1	nt	1%	-23%	2%	nt	?
O=C(CCN1C(=O)/C(=C/c2ccccc2)SC1=S)NNC(=O)c1cccnc1	9%	-11%	?	-29%	-22%	?
COc1ccc(CNc2nc(-c3ccc(OC)cc3)cc(C(F)(F)F)n2)cc1	-29%	0%	5.8µM*	13µM*	-19%	i
Cc1ccc(S(=O)(=O)N(CC2CO2)c2ccccc2[N+](=O)[O-])cc1 (stereo not drawn)	10%	0%	?	12µM*	-1%	i
CCn1c(NCc2ccc(OC)cc2)nc2ccccc21	-4%	42%	?	-14%	-23%	nt
CCOC(=O)c1c(CSCc2ccccc2)oc2ccc(O)c(CN(C)C)c12	?	?	16µM*	15µM*	22µM*	?
COc1ccccc1C(=O)c1nc2ccccc2n1C	-2%	6%	8%	-16%	6%	i
CCCCCCOC(=O)NC(=N)c1ccc(NCc2nc3cc(C(=O)N(CCC(=O)OCC)c4ccccn4)ccc3n2C)cc1	nt	32µM*	nt	nt	nt	32µM*
O=C(Nc1ccc2c(c1)OCCO2)C(c1ccccc1F)n1c(=O)c(-c2cc3ccccc3[nH]2)nc2ccccc21 (stereo not drawn)	nt	nt	18µM*	15µM*	nt	nt
O=C(CCc1ccccc1)OCC(=O)c1ccc(Br)cc1	-11%	1%	16%	-3%	-15%	i
CCOC(=O)c1c(NC(=O)c2ccc(S(=O)(=O)N(CC(C)C)CC(C)C)cc2)sc2c1CCN(C(=O)OCC)C2	11%	6%	0.0073µM*	-34%	-16%	i
CN1CCN(S(=O)(=O)c2ccc(N3CCN(C(=O)c4ccccc4)CC3)nc2)CC1	-14%	-13%	?	-5%	-1%	i
CCCSc1ncc(Cl)c(C(=O)Nc2ccc(CC)cc2)n1	nt	nt	-22%	16%	-22%	nt
O=C(O)Cc1ccc2c(c1)C(=O)c1ccccc1CO2	nt	11%	nt	nt	nt	i
O=C(Nc1ccc(Cl)cc1)C1CCCN(c2ncnc3c2nc2n3CCCCC2)C1 (stereo not drawn)	?	?	18µM*	23µM*	-3%	?
COc1ccc(S(=O)(=O)NC(C)C(=O)NCc2ccncc2)cc1OC (stereo not drawn)	23%	-11%	-6%	3%	0%	i
CCn1c(SCc2ccccc2)nc2cc(S(N)(=O)=O)ccc21	-10%	-7%	?	-24%	-20%	i
Cc1cccc(C)c1N(CC(=O)NCc1ccccc1)C(=O)c1csnn1	-1%	0%	-1%	7%	3%	i
O=[N+]([O-])c1ccc(O)c(N=Cc2sc3ccccc3c2O)c1	-18%	?	12µM*	21µM*	-4%	28µM*
Cc1ccc(Nc2cc(C)nc(-n3nc(C)cc3C)n2)cc1	?	nt	3.7µM*	3.3µM*	-27%	nt
COCC(=O)Nc1cc(C(=O)NC2C3CC4CC2CC(O)(C4)C3)cc2nc(-c3ccccc3)n(C)c12 (stereo not drawn)	nt	nt	-5%	-1%	nt	i
CC(O)CNCCOc1ccccc1OCc1ccccc1 (stereo not drawn)	-3%	?	?	?	-34%	i
O=C(Nc1ccc(Nc2ccccc2)cc1)c1c(Cl)cccc1Cl	4%	-29%	21µM*	?	-67%	?
SMILES	TGFb SMAD3 inh	ATXN2 expr inh	TDP1 cell noCPT	TDP1 cell CPT	HepG2 viability	ATXN viability
N#CC1=C(N)NC(SCC(=O)Nc2ccc(Br)cc2)=C(C#N)C12CCCCC2	18µM*	-21%	?	26µM*	-79%	i
Cc1ccc(S(=O)(=O)N2CCN(C(=O)c3cc(S(=O)(=O)N(C)C)ccc3N3CCCC3)CC2)c(C)c1	-15%	6%	16µM*	?	-53%	i
COCCNC(=O)NC(=O)COC(=O)c1cccn1C	7%	-14%	3%	11%	16%	i
CCOC(=O)N1C/C(=C\c2ccccc2)C(=O)/C(=C/c2ccccc2)C1	2µM*	nt	3.7µM*	4.6µM*	-45%	?
CCn1c(COc2cccc(OC)c2)nnc1SCC(=O)NCC1CCCO1 (stereo not drawn)	?	0%	0%	2%	-9%	i
Nc1[nH]c(C(=O)c2ccccc2)c(-c2ccccc2Br)c1C(=O)NCCc1ccc(Cl)cc1Cl	nt	18%	?	?	nt	i
CN(C)c1ccc2nc3ccc(=O)cc-3sc2c1	?	nt	1.6µM*	1.6µM*	-104%	i
c1ccc(CC2CCN(C3=Nc4cccc5cccc3c45)CC2)cc1	?	3%	9.2µM*	?	13µM*	i
Cc1nc2ccc(C(=O)NCCCn3ccnc3)cn2c1N(C)CC1CCCCC1	-20%	-32%	?	?	-35%	?
CCN(CC)CCCNC(=S)N1CCN(c2nc(-c3ccccc3)cs2)CC1	?	?	18µM*	?	-74%	?
O=C(Cc1ccccc1)CC(CC(=O)c1ccccc1)c1ccccc1 (stereo not drawn)	-6%	nt	23µM*	16µM*	-51%	i
CCOC(=O)C1(CCc2ccccc2)CCN(Cc2c(O)cccc2OC)CC1	?	-30%	13µM*	26µM*	-52%	i
CC1CC(C)CN(C(=O)CCNS(=O)(=O)c2cccs2)C1 (stereo not drawn)	5%	7%	-9%	-24%	-1%	i
CCc1noc(C)c1C(=O)OCC(=O)Nc1ccc2c(c1)OCO2	10%	nt	2%	4%	-11%	?
O=c1ccc(-c2ccc(S(=O)(=O)Nc3ccc(F)cc3)s2)n[nH]1	2%	3%	7%	?	-2%	i
